# Where two headings read alike, the source gives them in different places.
# Experiments:
# GRK3 = tested on: T1, GRK3; details: concentration: 1 μM, replicates: in singlicate; n = 1
# T1 construct: gene ADRBK2
# GRK4 = details: concentration: 1 μM, replicates: in singlicate; n = 1
# GRK7 = details: concentration: 1 μM, replicates: in singlicate; n = 1
# GSK3A = details: concentration: 1 μM, replicates: in singlicate; n = 1
# GSK3B = details: n = 1
# HASPIN = tested on: T2, HASPIN; details: concentration: 1 μM, replicates: in singlicate; n = 1
# T2 construct: gene GSG2
# HCK = details: concentration: 1 μM, replicates: in singlicate; n = 1
# HIPK1 = details: concentration: 1 μM, replicates: in singlicate; n = 1
# HIPK2 = details: concentration: 1 μM, replicates: in singlicate; n = 1
# HIPK3 = details: concentration: 1 μM, replicates: in singlicate; n = 1
# HIPK4 = details: concentration: 1 μM, replicates: in singlicate; n = 1
# HPK1 = details: concentration: 1 μM, replicates: in singlicate; n = 1
# HUNK = details: concentration: 1 μM, replicates: in singlicate; n = 1
# ICK = details: concentration: 1 μM, replicates: in singlicate; n = 1
# IGF1R = details: concentration: 1 μM, replicates: in singlicate; n = 1
# IKK-alpha = tested on: T3, IKK-alpha; details: concentration: 1 μM, replicates: in singlicate; n = 1
# T3 construct: gene CHUK
# IKK-beta = tested on: T4, IKK-beta; details: concentration: 1 μM, replicates: in singlicate; n = 1
# T4 construct: gene IKBKB
# IKK-epsilon = tested on: T5, IKK-epsilon; details: concentration: 1 μM, replicates: in singlicate; n = 1
# T5 construct: gene IKBKE
# INSRR = details: concentration: 1 μM, replicates: in singlicate; n = 1
# INSR = details: concentration: 1 μM, replicates: in singlicate; n = 1
# [1] = concentration: 1 μM, replicates: in singlicate
# 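Note: KINOMEscan kinase panel screen.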
smiles,measurement,setting,value
CCn1c(-c2ccccc2)nc2cnccc21 [SB-733416],%Inh,GRK3,70%
same,%Inh,GRK4,29%
same,%Inh,GRK7,0%
same,%Inh,GSK3A,0%
same,%Inh,GSK3B; [1],25%
same,%Inh,HASPIN,0%
same,%Inh,HCK,17%
same,%Inh,HIPK1,0%
same,%Inh,HIPK2,0%
same,%Inh,HIPK3,10%
same,%Inh,HIPK4,0%
same,%Inh,HPK1,48%
same,%Inh,HUNK,0%
same,%Inh,ICK,46%
same,%Inh,IGF1R,7%
same,%Inh,IKK-alpha,37%
same,%Inh,IKK-beta,43%
same,%Inh,IKK-epsilon,19%
same,%Inh,INSRR,2%
same,%Inh,INSR,4%
COc1cccc(C2=C(Nc3cc(Cl)c(O)c(Cl)c3)C(=O)NC2=O)c1 [SB-390767],%Inh,GRK3,28%
same,%Inh,GRK4,1%
same,%Inh,GRK7,0%
same,%Inh,GSK3A,44%
same,%Inh,GSK3B; 1 µM,33%
same,%Inh,HASPIN,0%
same,%Inh,HCK,0%
same,%Inh,HIPK1,0%
same,%Inh,HIPK2,0%
same,%Inh,HIPK3,20%
same,%Inh,HIPK4,0%
same,%Inh,HPK1,43%
same,%Inh,HUNK,0%
same,%Inh,ICK,27%
same,%Inh,IGF1R,5%
same,%Inh,IKK-alpha,37%
same,%Inh,IKK-beta,56%
same,%Inh,IKK-epsilon,0%
same,%Inh,INSRR,0%
same,%Inh,INSR,0%
CC(=O)c1c(C)c2cnc(Nc3ccn(C)n3)nc2n(C2CCCC2)c1=O,%Inh,GRK3,17%
same,%Inh,GRK4,0%
same,%Inh,GRK7,0%
same,%Inh,GSK3A,12%
same,%Inh,GSK3B; [1],0%
same,%Inh,HASPIN,0%
same,%Inh,HCK,29%
same,%Inh,HIPK1,14%
same,%Inh,HIPK2,31%
same,%Inh,HIPK3,13%
same,%Inh,HIPK4,0%
same,%Inh,HPK1,0%
same,%Inh,HUNK,0%
same,%Inh,ICK,0%
same,%Inh,IGF1R,1%
same,%Inh,IKK-alpha,0%
same,%Inh,IKK-beta,0%
same,%Inh,IKK-epsilon,0%
same,%Inh,INSRR,0%
same,%Inh,INSR,0%
Cc1c(Cn2c3ccccc3n3c(=O)cc(N4CCOCC4)nc23)cccc1C(F)(F)F [GSK2306394],%Inh,GRK3,0%
same,%Inh,GRK4,0%
same,%Inh,GRK7,0%
same,%Inh,GSK3A,13%
same,%Inh,GSK3B; [1],18%
same,%Inh,HASPIN,0%
same,%Inh,HCK,0%
same,%Inh,HIPK1,0%
same,%Inh,HIPK2,0%
same,%Inh,HIPK3,16%
same,%Inh,HIPK4,0%
same,%Inh,HPK1,5%
same,%Inh,HUNK,0%
same,%Inh,ICK,6%
same,%Inh,IGF1R,33%
same,%Inh,IKK-alpha,35%
same,%Inh,IKK-beta,27%
same,%Inh,IKK-epsilon,0%
same,%Inh,INSRR,11%
same,%Inh,INSR,0%
Cc1ccc(-c2nc(Nc3ccncc3)c3ccccc3n2)s1 [GSK189015],%Inh,GRK3,0%
same,%Inh,GRK4,13%
same,%Inh,GRK7,0%
same,%Inh,GSK3A,18%
same,%Inh,GSK3B; [1],28%
same,%Inh,HASPIN,54%
same,%Inh,HCK,10%
same,%Inh,HIPK1,0%
same,%Inh,HIPK2,0%
same,%Inh,HIPK3,41%
same,%Inh,HIPK4,27%
same,%Inh,HPK1,41%
same,%Inh,HUNK,0%
same,%Inh,ICK,19%
same,%Inh,IGF1R,18%
same,%Inh,IKK-alpha,2%
same,%Inh,IKK-beta,20%
same,%Inh,IKK-epsilon,0%
same,%Inh,INSRR,22%
same,%Inh,INSR,9%
CC(C)c1ccc(O)cc1Nc1ccnc2ccc(C(F)(F)F)cc12 [GW482059],%Inh,GRK3,0%
same,%Inh,GRK4,21%
same,%Inh,GRK7,0%
same,%Inh,GSK3A,19%
same,%Inh,GSK3B; [1],0%
same,%Inh,HASPIN,3%
same,%Inh,HCK,10%
same,%Inh,HIPK1,0%
same,%Inh,HIPK2,31%
same,%Inh,HIPK3,0%
same,%Inh,HIPK4,10%
same,%Inh,HPK1,23%
same,%Inh,HUNK,0%
same,%Inh,ICK,0%
same,%Inh,IGF1R,3%
same,%Inh,IKK-alpha,0%
same,%Inh,IKK-beta,0%
same,%Inh,IKK-epsilon,0%
same,%Inh,INSRR,7%
same,%Inh,INSR,0%
O=C(Nc1n[nH]c2cc(-c3ccsc3)ccc12)C1CC1 [SB-732932],%Inh,GRK3,40%
same,%Inh,GRK4,79%
same,%Inh,GRK7,0%
same,%Inh,GSK3A,38%
same,%Inh,GSK3B; 1 µM,29%
same,%Inh,HASPIN,43%
same,%Inh,HCK,0%
same,%Inh,HIPK1,7%
same,%Inh,HIPK2,26%
same,%Inh,HIPK3,24%
same,%Inh,HIPK4,17%
same,%Inh,HPK1,0%
same,%Inh,HUNK,0%
same,%Inh,ICK,63%
same,%Inh,IGF1R,0%
same,%Inh,IKK-alpha,9%
same,%Inh,IKK-beta,9%
same,%Inh,IKK-epsilon,0%
same,%Inh,INSRR,14%
same,%Inh,INSR,9%
COc1ccc(CSc2nnc(-c3ccc4nccn4c3)o2)cc1C(F)(F)F,%Inh,GRK3,37%
same,%Inh,GRK4,0%
same,%Inh,GRK7,15%
same,%Inh,GSK3A,93.8%
same,%Inh,GSK3B; [1],93.8%
same,%Inh,HASPIN,32%
same,%Inh,HCK,0%
same,%Inh,HIPK1,31%
same,%Inh,HIPK2,20%
same,%Inh,HIPK3,5%
same,%Inh,HIPK4,6%
same,%Inh,HPK1,0%
same,%Inh,HUNK,0%
same,%Inh,ICK,0%
same,%Inh,IGF1R,0%
same,%Inh,IKK-alpha,10%
same,%Inh,IKK-beta,7%
same,%Inh,IKK-epsilon,11%
same,%Inh,INSRR,8%
same,%Inh,INSR,5%

# Reference: PMC5540273 (PLoS ONE, 2017)
